From PubChem
S2 tox = reduces viability in counter-screen for ATXN expression inhibitors; S2 cells (HEK-293 line with an ATXN2-luciferase reporter) viability, CellTiter-Fluor protease fluorescence, 24 h; Potency, µM (doses to about 56.7 µM), most hits filed as cytotoxic; actives 0.49% (n = 400,000); AID 651635; note: nearly all actives have a fitted effect of over 40% in size
HT1080 IDH1KD tx = kills HT-1080 cells with IDH1 knockdown; HT-1080 IDH1 knockdown viability, ATP luminescence, 48 h; Potency, µM (highest dose often 46.1 µM), without a hit: at the highest dose activity, negative = toxicity, hits mostly cytotoxic; actives 2% (n = 360,000);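 note: 0% = DMSO wells and -100% = cell-free medium wells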
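Viability of IDH1-knockdown HT-1080 fibrosarcoma cells was assessed by CellTiter-Glo after 48 h at 37 °C with titrated compound; concentration-effect curves were classified by fit quality and response size.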
HT1080-NT tox = kills 2HG-producing HT-1080-NT fibrosarcoma cells | Potency, µM (top dose mostly 46.1 µM), inactives show top-dose activity, negative = less viability, hits mostly cytotoxic | HT-1080-NT fibrosarcoma viability, CellTiter-Glo ATP luminescence, 48 h | actives 1.6% (n = 360,000);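 note: NT is the 2HG producing partner of a matched IDH1 knockdown line; 0% = DMSO-treated cells and -100% = media-only wells without cells; nearly all actives have a fitted effect of over 55% in size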
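Read-out is CellTiter-Glo luminescence after 10 minutes at room temperature, following 48 hours' compound treatment of HT-1080-NT cells (750 cells/well, RPMI, 5% FBS, 37 degrees C).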
ATXN2 expr inh = ATXN2 expression inhibition | AID 1745845 | HEK-293 ATXN2-luciferase reporter, luminescence, 24 h | Potency, µM (highest dose often 57 µM), for the others: at the top dose activity change, negative = inhibition, hits mostly inhibitors | actives 0.72% (n = 360,000); note: % is set by controls: 0 for no effect and ±100 for the full control effect; nearly all actives have a fitted effect of over 55% in size
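qHTS (up to 57 uM final) was run with 24 h compound exposure of reporter cells at 37 °C. Each well was multiplexed: SteadyGlo luminescence measured ATXN2-luciferase expression after a fluorogenic Gly-Phe-AFC viability readout (25 uM final).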
TGFb inhibitor = blocks TGF-b signaling; HepG2 CAGA-GFP TGF-b/SMAD3 reporter, GFP fluorescence, 18 h; TGF-beta stimulated, 500 pg/mL final; Potency, µM (top dose mostly 46.1 µM), inactives show top-dose activity, negative = inhibition, hits mostly inhibitors; actives 1.2% (n = 410,000); AID 588855; note: % is set by controls: 0 for no effect and ±100 for the full control effect; nearly all actives have a fitted effect of over 65% in size
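HEPG2 CAGA-GFP, 1000 cells/well; 2 h settle, 37 C; cpd via pin tool; TGF-b 500 pg/mL final; 18 h, 37 C; GFP imaging ex488/em500-530; %Activity normalised to -TGF-b and +DMSO controls; CRC fit, curve class.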
HepG2 viability = HepG2 cytotoxicity, counter-screen for TGF-b inhibitors | actives 0.76% (n = 410,000) | AID 588856 | Potency, µM (series often up to 46.1 µM), for inactives: at the top dose activity change, negative = cytotoxicity, usual class: cytotoxic | HepG2 CAGA-GFP viability, ATP luminescence, 18 h
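HepG2 CAGA-GFP cells (1000/well, DMEM with 1% FBS) received compound, then TGF-beta at 500 pg/mL final, and were incubated 18 hours at 37 degrees C. Viability was read by CellTiter-Glo luminescence. Media-only wells were set as complete cell-killing and DMSO as no toxicity.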
* hit, by the source's call; i = inactive; ? = inconclusive; nt = no result given; ! = repeats disagree; [ ] = remark or other dose. Sampled rows, rich in hits. Any-hit rate of the full collection: about 3.8%. Calls come from the whole dose curve; as a rule, active = well fitted curve in the direction sought with a large enough effect; inconclusive = small, poorly fitted or top-dose-only effect, or another doubt; inactive = no such curve, though single readings can be large; an effect the other way counts as inactive or inconclusive. Potency is the fitted concentration of half-maximal effect.

SMILES	S2 tox	HT1080 IDH1KD tx	HT1080-NT tox	ATXN2 expr inh	TGFb inhibitor	HepG2 viability
Cc1c(C(=O)OC/C(O)=C(\C#N)c2nc3ccccc3[nH]2)oc2ccccc12	?	?	?	?	13µM*	-56%
O=C(/C=C/c1ccccc1)Nc1ccc(Cl)cn1	i	4.6µM*	?	35%	-21%	-8%
COc1cc2c3c(c1)C(C)=CC(C)(C)N3C(=O)C2=O	i	3.3µM*	10µM*	nt	?	3%
Oc1ccccc1CNc1ccc(OC(F)(F)F)cc1	i	?	18µM*	3%	?	-45%
CC(=O)c1cccc(NC(=O)c2sc(-n3nc(C)c(Cc4ccc5c(c4)OCO5)c3C)nc2C)c1	nt	nt	nt	nt	?	-4%
COc1ccccc1C1C=C(c2ccccc2)Nc2nnnn21 (stereo not drawn)	i	16µM*	?	-4%	-2%	-33%
CN(C)c1ccc(C(=O)n2nnc3ccccc32)cc1	?	16µM*	?	19%	2%	-1%
COc1ccc(OC)c(NC(=O)c2c(N3CCCC3=O)c3cc(OC)ccc3n2C)c1	i	nt	nt	-1%	5%	-27%
CNc1ccccc1C(=O)OC(C)C(=O)Nc1ccc(Cl)cn1 (stereo not drawn)	i	4%	0%	8.9µM*	-35%	-13%
O=C(Nc1ccccc1N1CCN(C(=O)c2ccccc2)CC1)c1ccc([N+](=O)[O-])o1	i	16µM*	?	-27%	11µM*	-198%
Fc1ccc(-c2nn(-c3ccccc3)cc2CNCc2ccccc2)cc1	i	23µM*	21µM*	2%[11.3 µM]	?	-107%
O=C(C[n+]1ccccc1Cl)c1ccc2c(c1)CCCC2	nt	nt	nt	nt	-4%	-73%
CCOc1ccc(Nc2nc(-c3c(C)nc4ccccn34)cs2)cc1	nt	nt	nt	-9%	nt	nt
COc1ccc(C(N)c2csc(Nc3nncc4ccccc34)n2)cc1 (stereo not drawn)	?	?	?	-32%	13µM*	-66%
COc1cc(CN2CCCC(n3cc(C(=O)N4CCCCC4)nn3)C2)cc(OC)c1 (stereo not drawn)	i	nt	nt	nt	nt	nt
O=S1(=O)Nc2c(ccc3cccnc23)-c2ccccc21	?	0.32µM*	0.56µM*	3.5µM*	1.3µM*	-48%
COc1ccc2nc(C)cc(Nc3ccccc3O)c2c1	?	-8%	-10%	nt	?	-26%
Cc1ccc(-c2ccc(C3C4C=CCC(C)C4C(=O)N3Cc3ccccc3)c(F)c2)cc1 (stereo not drawn)	nt	nt	nt	nt	2%	-35%
COC(=O)c1cc(S(N)(=O)=O)ccc1OC	i	nt	nt	7%	nt	nt
O=S1(=O)CCOC[C@H](c2ccccc2)N1Cc1ccc(F)cc1	nt	nt	nt	nt	-23%	-15%
CCOc1ccc(Cl)cc1-c1cc(C(=O)Nc2ccc(F)cc2)[nH]n1	?	?	?	?	?	-23%
O=C(NCC1CCC2(CCN(Cc3ccccc3O)CC2)O1)C1CCCO1 (stereo not drawn)	i	nt	nt	nt	nt	nt
NC(=O)N[C@@H](CCC(=O)O)C(=O)O	i	nt	nt	-4%	nt	nt
CC(C)N1CCN(C(=O)c2ccc([N+](=O)[O-])cc2)CC1	i	7%	9%	nt	-19%	11µM*
